# A selection: hits, their analogues and other compounds. The true share with any hit is near 12%.
# PLK1 PBD inh – PLK1 (human) polo-box domain binding inhibition | Plk1 PBD binding of FITC phosphopeptide, fluorescence polarization | 360,000 tested, 2.8% active | AID 720504 | Potency, µM, for the others: max response, negative = inhibition, hits mostly inhibitors; also: potency is read from the fitted curve at half-maximal effect; series mostly up to about 57 µM; % is scaled to controls: 0 for no effect and ±100 for the full control effect; nearly all actives have a fitted effect of over 65% in size
# Target sequence (P53350 whole entry, looked up, the tested form may be a part): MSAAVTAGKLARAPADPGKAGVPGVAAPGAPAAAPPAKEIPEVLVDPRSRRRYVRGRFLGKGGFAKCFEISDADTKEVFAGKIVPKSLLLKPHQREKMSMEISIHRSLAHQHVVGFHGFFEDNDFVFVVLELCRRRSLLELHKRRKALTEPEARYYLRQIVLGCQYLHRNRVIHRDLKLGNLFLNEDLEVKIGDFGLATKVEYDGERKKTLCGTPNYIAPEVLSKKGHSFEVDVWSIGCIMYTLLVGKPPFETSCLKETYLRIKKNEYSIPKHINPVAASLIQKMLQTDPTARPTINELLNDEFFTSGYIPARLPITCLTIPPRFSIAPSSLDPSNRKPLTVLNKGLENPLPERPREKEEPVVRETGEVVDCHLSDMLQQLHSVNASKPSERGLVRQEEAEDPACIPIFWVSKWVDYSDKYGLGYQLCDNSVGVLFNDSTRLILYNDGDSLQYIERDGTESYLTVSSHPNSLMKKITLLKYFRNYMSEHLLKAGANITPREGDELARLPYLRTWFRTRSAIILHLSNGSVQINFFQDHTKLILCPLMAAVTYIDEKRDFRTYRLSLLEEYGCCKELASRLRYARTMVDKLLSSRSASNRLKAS
# HP1b chromo inh – inhibitors of HP1-beta chromodomain binding to methylated histone tails; P83916; AlphaScreen HP1-beta / biotin-H3K9me3 peptide binding; AID 540317; 390,000 tested, 0.56% active; Potency, µM (series often up to 114 µM), for inactives: at the highest dose activity change, negative = inhibition, hits mostly inhibitors; also: potency is read from the fitted curve at half-maximal effect; nearly all actives have a fitted effect of over 70% in size
#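 HP1-beta protein (50 nM final) preincubated 30 min at room temperature with biotinylated H3(1-18)K9me3 peptide (50 nM) in PBS pH 7.4, 0.01% Tween-20, then compound added for 30 min. AlphaScreen streptavidin donor/nickel chelate acceptor beads (10 ug/mL final), 30 min dark, luminescence read.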
# BAZ2B inh – BAZ2B (human) inhibition; AlphaScreen BAZ2B-H3K14Ac peptide displacement; Potency, µM (series often up to 114 µM), for inactives: top-dose activity change, negative = inhibition, actives largely listed as inhibitors; 360,000 tested, 4.4% active; AID 504333; also: potency is read from the fitted curve at half-maximal effect; % is scaled to controls: 0 for no effect and ±100 for the full control effect; nearly all actives have a fitted effect of over 60% in size
#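 AlphaScreen displacement of biotin-H3(5-23)K14Ac peptide (50 nM final) from BAZ2B (50 nM final) in PBS pH 7.4, 0.01% Tween-20; complex preformed 30 min RT, then compounds (top 110 uM) 30 min RT, beads 20 min dark.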
# JMJD2A Tudor – JMJD2A Tudor domain (human) inhibition; O75164; 390,000 tested, 4.4% active; Potency, µM (top dose mostly 114 µM), without a hit: at the highest dose activity change, negative = inhibition, usual class: inhibitors; AlphaScreen JMJD2A-Tudor / H3K4me3 peptide binding; also: potency is read from the fitted curve at half-maximal effect; % is scaled to controls: 0 for no effect and ±100 for the full control effect; nearly all actives have a fitted effect of over 50% in size
# G9a block – inhibitors of human histone lysine methyltransferase G9a; G9a H3K9 monomethylation, AlphaScreen, 2 h; Potency, µM (doses to about 102 µM), for the others: at the highest dose activity, negative = inhibition, actives largely listed as inhibitors; 350,000 tested, 8.8% active; AID 504332; also: potency is read from the fitted curve at half-maximal effect; % is scaled to controls: 0 for no effect and ±100 for the full control effect; nearly all actives have a fitted effect of over 75% in size
#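 AlphaScreen read-out: biotin-H3K9 peptide (500 nM) methylation by 20 nM enzyme with 20 uM SAM, 2 h at room temperature after 15 min compound preincubation; anti-monomethyl H3K9 antibody plus donor/acceptor beads, 10 min dark.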
# PI5P4Ka inh – blocks human PI5P4K alpha kinase activity; PI5P4Kalpha enzyme, ADP-Glo luminescence, 60 min; hits give low values; max response, %; 330,000 tested, 1.2% active; active = max response of -50% or lower; inconclusive = between -30% and -50%; inactive = -30% or higher; also: value at the top dose of about 77 µM; % is scaled to controls: 0 for no effect and ±100 for the full control effect
#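 qHTS, 1536-well: enzyme/substrate mix, compound by pin tool, 5 microM ATP final; RT 60 min; ADP-Glo reagents 1 (45 min) then 2 (30 min); luminescence.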
# The depositor's hits bear a star; ? = inconclusive; / = no result shown; [ ] = another dose, or the depositor's remark. Unless noted, calls follow the shape of the dose curve; as a rule, active = well fitted curve in the direction sought with a large enough effect; inconclusive = small, poorly fitted or top-dose-only effect, or another doubt; inactive = no such curve, though single readings can be large; an effect the other way counts as inactive or inconclusive.
SMILES,PLK1 PBD inh,HP1b chromo inh,BAZ2B inh,JMJD2A Tudor,G9a block,PI5P4Ka inh
N#CC1=C(N)Oc2cc(O)c(Cl)cc2C1c1ccccc1F (configuration not stated),-2%,26%,-11%,-13%,50µM*,-64*
CCOC(=O)c1ccc(NC(=O)c2nc[nH]c2C(=O)N(C)CCO)cc1,-1%,/,/,/,/,0
CC(=O)Nc1cc(-c2cccc(C(=O)N(C)C)c2)cn2c(-c3ccc(C(C)=O)cc3)cnc12,-9%,/,/,/,/,1
Cc1cccc(OCCCSc2nc(-c3ccc(C(C)(C)C)cc3)nc3cc(=O)[nH]n23)c1C,/,1%,56µM*,25µM*,7%[59 µM],/
Cc1nn(CC(=O)NCCCN2C(C)CCCC2C)c(=O)c2cc3occc3n12 (configuration not stated),?,-2%,-4%,-8%,1%,-2
Cn1c(CN2CCCC2)nc2cc(NC(=O)COc3ccc(Cl)cc3)ccc21,0%,27%,-2%,-29%,22%[59 µM],/
c1ccc(NC(c2ccccc2)c2ccncc2)cc1 (configuration not stated),-21%,57%,0%,-10%,32µM*,1
CCCC(NC(=O)COc1cc2c(c3oc(=O)c(C)c(C)c13)CCC(C)(C)O2)C(=O)O (configuration not stated),8%,27%,-2%,-18%,-2%,4
O=C(c1[nH]c(C(F)(F)F)nc1-c1ccccc1)N1CCc2c([nH]c3ccccc23)C1,-7%,/,/,/,/,0
O=C(O)c1ccc(NC2=C(N3CCOCC3)C(=O)c3ccccc3C2=O)cc1,-12%,13%,?,-17%,?,5
CCc1ccc2[nH]c(=O)c(CN(Cc3ccco3)Cc3nnnn3Cc3ccco3)cc2c1,/,-8%[57 µM],/,-28%[57.1 µM],/,/
CCc1ccc(CN2CCN(S(=O)(=O)Cc3ccccc3)CC2)cc1,-6%,-51%,18µM*,0.79µM*,?,/
O=C(c1cccs1)N1CCN(CCCc2ccccc2)CC1,3%,45µM*,79µM*,3.2µM*,32µM*,/
CNc1nc(-c2ccc3c(c2)CCN3C(=O)c2ccccc2C)cs1,?,?,50µM*,?,22µM*,-1
CCC(C)NC(=O)CCCc1nnc2n(CC(C)C)c(=O)c3sccc3n12 (configuration not stated),/,18%,-37%,-2%,-5%[59 µM],/
CCOC(=O)CCS(=O)(=O)c1nc(-c2ccccc2)cc(C(F)(F)F)n1,?,68%,-4%,-7%,2.8µM*,9
CCOC(=O)C1=C(COC(=O)CCc2ccccc2)NC(=O)NC1C (configuration not stated),-14%,25%,2%,-12%,9%[12.7 µM],2
COc1ccccc1NC(=O)C(C)OC(=O)C1CC(=O)N(Cc2ccco2)C1 (configuration not stated),-14%,/,/,/,/,3
Cc1c(C)n(-c2ccc(Cl)cc2)c2ncnc(N)c12,-19%,-30%,-28%,?,?,-22
CCOC(=O)c1c(C)c(-c2ccccc2)n(CC(=O)N2CCN(C)CC2)c1C,-17%,10%,-7%,-29%,71µM*,-3
COc1ccc(-c2c(=O)n(OCc3ccccc3[N+](=O)[O-])c3ccccc3[n+]2[O-])c(OC)c1,-6%,-2%,-32%,-28%,45µM*,-10
CC1CCCN(S(=O)(=O)c2cc3c4c(c2)CCN4C(=O)CC3)C1 (configuration not stated),-7%,6%,3%,-10%,-48%,-6
O=C(c1ccccc1)N1CCN(c2ccccc2)CC1,-11%,11%[57 µM],/,-6%,/,0
COc1ccc(CNC(=O)Cc2ccc(NC(=O)N3CCCCc4ccccc43)cc2)cc1,/,6%,-11%,-22%,9%[59 µM],/
Cc1ccc(C2CC(=O)NC(SCCC(C)C)=C2C#N)cc1 (configuration not stated),13µM*,?,-3%,-1%,32µM*,-6
SMILES,PLK1 PBD inh,HP1b chromo inh,BAZ2B inh,JMJD2A Tudor,G9a block,PI5P4Ka inh
CCOC(=O)C1=C(C)Nc2ccccc2N=C1NC(=O)C1CCN(C(=O)c2ccccc2C)CC1,2%,41%,/,-8%,/,0
NS(=O)(=O)c1ccc(CNC(=O)c2ccccn2)cc1,-9%,56%,79µM*,4%[11.4 µM],5%[59 µM],3
COc1ccc(OC2(C)CCN(Cc3ccccc3OC(F)F)C2)cc1 (configuration not stated),1%,/,/,/,/,3
CCN(CC)C(=O)NC1CC2CCCC(C1)N2Cc1ccccc1 (configuration not stated),?,-11%,5%,-4%[57.1 µM],2.8µM*,0
N#CC1=C2SCN(C3CCCCC3)CN2C(=O)CC1c1c(F)cccc1Cl (configuration not stated),/,?,/,22µM*,2.8µM*,/
O=C(COc1ccccc1)Nc1sc2c(c1C(=O)NCc1cccnc1)CCCC2,-6%,17%,2%,-24%,-5%[59 µM],/
CCOc1ccc(Nc2nc(Cc3nnc(SCC(=O)NC4CCCCC4)n3C)cs2)cc1,-1%,-1%,50µM*,56µM*,-8%[12.7 µM],/
Cc1cccc(N2CCN(C(=O)CN3C(=O)NC(C)(C4CC4)C3=O)CC2)c1C (configuration not stated),1%,17%,12%,-16%,56µM*,-1
Cc1cccc(NC(=S)NC(=O)c2cc(-c3ccccc3)nc3ccccc23)c1,-10%,-20%,-39%,-27%,/,1
COCCCn1c(SCC(=O)Nc2ccc(NC(C)=O)cc2)nc2sc3c(c2c1=O)CCC3,-13%,0%,-14%,-14%,45µM*,1
COCC(C)NCc1cccc(C)c1 (configuration not stated),-9%,53%,-10%,1%,8%[0.501 µM],1
CCOC(=O)c1ccc(CC(=O)c2oc3cc(O)ccc3c2C)o1,-10%,-3%,?,?,?,/
CCCCc1n[nH]c(=S)n1Cc1ccc(C)cc1,-20%,-8%,-23%,14µM*,1.8µM*,-5
COC(=O)c1ccc(C2C=C(c3ccc(Cl)cc3)Nc3nc4ccccc4n32)cc1 (configuration not stated),/,34%,1%,-29%,?,/
O=C(O)/C(=C\c1ccc2ccccc2c1)c1cccc2ccccc12,21µM*,28%,/,-19%,/,3
O=C(COc1ccccc1O)NNc1ccccc1,-3%,40%,-4%,2%,16µM*,1
Nc1c(C(=O)OCC(=O)Nc2cccc([N+](=O)[O-])c2)[nH]c(=O)[nH]c1=O,-14%,13%,/,79µM*,/,?
Clc1ccc(OCCCNCc2ccccc2)c(Br)c1,-4%,-22%,?,10µM*,13µM*,/
C[C@H]1COC(=O)[C@@H](Cc2ccc(F)cc2)C/C=C\C[C@H](CC(=O)N(CCO)Cc2ccccc2)C(=O)N1,2%,38%,/,-4%,/,-3
NC(=O)/C(=C/c1ccco1)C(N)=S,?,-7%,-17%,?,18µM*,?
